Among the data in PubChem BioAssay AID1722 (National Center for Advancing Translational Sciences (NCATS), 2009) are outcome values, retold here.

The whole screen tested about 290,000 compounds, of which fewer than 10 were called active. Calls follow the shape of the full dose curve. These entries were drawn from the full list.

Pyruvate kinase (Leishmania mexicana), sequence (Q27686 whole entry, looked up): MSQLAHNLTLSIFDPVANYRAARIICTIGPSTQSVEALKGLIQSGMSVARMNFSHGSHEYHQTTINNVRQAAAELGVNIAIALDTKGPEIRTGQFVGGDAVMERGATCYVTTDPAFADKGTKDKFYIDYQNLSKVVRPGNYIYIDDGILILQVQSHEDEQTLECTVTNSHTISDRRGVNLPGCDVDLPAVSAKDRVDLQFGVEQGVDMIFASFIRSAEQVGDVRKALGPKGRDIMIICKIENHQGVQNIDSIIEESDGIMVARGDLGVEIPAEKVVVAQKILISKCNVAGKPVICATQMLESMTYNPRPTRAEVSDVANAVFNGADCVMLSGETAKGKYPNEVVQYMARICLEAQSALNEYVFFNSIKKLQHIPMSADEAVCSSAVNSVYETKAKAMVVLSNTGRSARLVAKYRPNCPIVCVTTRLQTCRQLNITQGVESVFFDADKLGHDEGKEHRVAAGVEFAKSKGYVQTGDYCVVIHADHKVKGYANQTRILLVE

This test addresses Pyruvate kinase (Leishmania mexicana) (UniProt Q27686). Nature of the test: qHTS Assay for Activators of Leishmania Mexicana Pyruvate Kinase (LmPK). The settings on record: purified LmPK, Kinase-Glo ATP luminescence, 1 h; series mostly up to 57.5 µM. The source says: NIH Chemical Genomics Center [NCGC] Malcolm Walkinshaw, Hugh Morgan, Linda Gilmore University of Edinburgh, UK MLPCN Grant: 1 R03 MH085697-01 NCGC Assay Overview: Pyruvate kinase (L. Mexicana) (LmPK) enzyme was supplied as a highly purified (>95% pure) sulphate-free preparation from University of Edinburgh, UK and assayed for its ability to generate ATP from ADP using phosphoenolpyruvate (PEP) as a substrate. ATP generation was detected in a coupled reaction by luciferase-mediated luminescence, an ATP-dependent process. Pyruvate kinase substrates, PEP and ADP, were present in the assay at Km and approximately 10-fold below Km respectively. The enzyme was assayed at an intermediate level of activity to screen for both inhibitors and activators.
NCGC Assay Protocol Summary: Three uL of enzyme mix (kept on ice) in assay buffer (50 mM Imidazole pH7.2, 50 mM KCl, 7 mM MgCl2, 0.01% Tween 20, 0.05% BSA) containing PEP (0.5 mM final concentration) and LmPK (0.1 nM final concentration) was dispensed into white solid bottom 1,536 well microtiter plates. 23 nL of compound were delivered by a pin tool and 1 uL of ADP mix in assay buffer (r.t; 0.1 mM final ADP concentration) was added. Plates were incubated at room temperature for 1 hour. Two uL of detection mix (Kinase-Glo, Promega; at 4 degree Celsius protected from light) was added and luminescence read by a ViewLux (Perkin Elmer) at 1 second exposure/plate. Data were normalized to the uninhibited and AC100 inhibition (no enzyme). To monitor activation, the first column contained a five-fold concentration of LmPK (0.5 nM).
A general note: Quantitative high-throughput screening tests each substance at several concentrations.
`O=C(/C=C/c1ccccc1)c1ccccc1O`: the molecule was classed as inactive.

For the molecule `Cc1nc(-c2ccc(NC(=O)c3cccs3)cc2)cs1`, the molecule was called inactive.

As to `CCN(CC)c1ccc2oc(=O)c(C)nc2c1`, the molecule was classed as inactive.

`S=c1[nH]ccn1-c1ccc(Cl)cc1`: the outcome was inactive.

With `N=c1oc2ccccc2cc1C(=O)N/N=C/c1ccccc1`, the call was inactive.

In the case of `COc1cccc(C(=O)Nc2ccc(N3CCCC3)cc2)c1`, the molecule was classed as inactive.

`COc1ccc(C(=O)Nc2ccccc2C(=O)N/N=C/c2ccccc2OC)cc1`: the molecule was classed as inactive.

Regarding `O=C(O)/C=C/C(=O)NNc1ccc([N+](=O)[O-])cc1`, the molecule was classed as inactive.

Regarding `Clc1ccc2nc(CSc3ccccc3)cn2c1`, the molecule was classed as inactive.

In the case of `C/C(=N\NC(=O)OC(C)(C)C)c1ccc[nH]1`, the result was inactive.

As for `Cn1c(-c2sc3cc(C(F)(F)F)cnc3c2-c2ccccc2)n[nH]c1=S`, the call was inactive.

`COc1ccc(-c2cn3ccc(C)cc3n2)cc1`: the molecule was classed as inactive.

In the case of `Cc1cnc(NC(=O)c2ccccn2)s1`, the molecule was classed as inactive.

Take `S=c1[nH]nc(-c2cc(-c3ccsc3)n[nH]2)n1-c1ccccc1`: the molecule was classed as inactive.

For `COc1ccc(C2=Nc3cc(C)ccc3OC2)cc1`, the molecule was called inactive.

With `NC(=O)Cc1ccc2sc(-c3ccccc3)nc2c1`, the call was inactive.

As for `CCc1ccc2nc3sc(C(=O)Nc4nnc(CC)s4)c(N)c3cc2c1`, the molecule was classed as inactive.

`COc1cccc(C(=O)Nc2ccc(NC(=O)c3ccco3)cn2)c1`: the molecule was classed as inactive.

On to `Cc1csc(NC(=O)Nc2ccccc2[N+](=O)[O-])n1`, for which the outcome was inactive.

With `O=[N+]([O-])c1ccc2nc(-c3ccccn3)[nH]c2c1`, the molecule was classed as inactive.

Turning to `CCOc1cnc(C(=O)NNC(=O)c2ccccc2Br)o1`, the outcome was inactive.

On to `c1ccc(CN=C2Nc3ccccc3CS2)nc1`, for which the outcome was inactive.

Consider `C=CCn1c(-c2ccccc2OCC)n[nH]c1=S`, for which the call was inactive.

`COc1ccc(C(=O)Nc2ccccc2C(=O)N/N=C/c2ccc(O)c(OC)c2)cc1`: the outcome was inactive.

For the molecule `CCOc1ccc(C(=O)Nc2cccc(SC)c2)cc1`, the outcome was inactive.

`O=C(Nc1ccc2c(c1)OCCO2)c1cnccn1`: the call was inactive.

With `C=CCNC(=S)N1CCN(CCN=Cc2c(C)[nH]n(-c3ccc([N+](=O)[O-])cc3)c2=O)CC1`, the outcome was inactive.

As for `Cc1ccc(-n2[nH]c(C)c(/C=N/N3C(=O)c4cccc5cccc(c45)C3=O)c2=O)cc1`, the result was inactive.

For the molecule `Cc1ccc(C)c2c1cc(C)c1nnc(SCC(=O)Nc3cccc(C(=O)O)c3)n12`, the molecule was called inactive.

Consider `Cc1ccc(NCc2n[nH]c(=S)n2-c2ccccc2)cc1Cl`, for which the molecule was called inactive.

Regarding `COc1cccc(/C=N\NC(=O)C2=NNC(=O)C2C)c1O` (stereo not given), the call was inactive.

Take `S=c1[nH]nc(-c2cccs2)n1/N=C/c1cccs1`: the call was inactive.

With `CSC1=N/C(=C\C=C\c2cccs2)C(=O)S1`, the molecule was called inactive.

For `O=C(Nc1ccccc1)c1ccc2c(c1)OCO2`, the call was inactive.

With `CCc1cc(-c2n[nH]c(=S)n2CC(C)C)cs1`, the molecule was classed as inactive.

As for `Cc1[nH]n(-c2ccc([N+](=O)[O-])cc2)c(=O)c1C=NCCN1CCN(C(=O)c2ccccc2F)CC1`, the molecule was classed as inactive.

Regarding `Cc1cc(C(=O)N/N=C/c2ccc(N3CCOCC3)cc2)c(C)o1`, the molecule was classed as inactive.

In the case of `O=C(Nc1nc2ccccc2s1)c1ccc2c(c1)OCO2`, the molecule was classed as inactive.

As for `O=C(Nc1ccccc1)Nc1ccccc1C(=O)NCc1ccco1`, the call was inactive.

For `Cn1cccc1C(=O)Nc1nccs1`, the molecule was called inactive.

Regarding `O=c1c2ccccc2ncn1/N=C/c1ccccc1`, the call was inactive.

Regarding `C=CCn1c(C)cc(C2=NNC(=NCC)SC2)c1C`, the outcome was inactive.

Regarding `c1c2c(cc3sc(N4CCCCC4)nc13)OCCO2`, the molecule was classed as inactive.

For `O=C1/C(=C/c2cccs2)CCc2ccccc21`, the molecule was classed as inactive.

`Clc1ccc(-c2cc(-c3ccccn3)on2)c(Cl)c1`: the molecule was classed as inactive.

Regarding `O=C1CSC(=S)N1/N=C/c1ccc(O)c([N+](=O)[O-])c1`, the outcome was inactive.

Regarding `COc1ccc(OC)c(-n2c(-c3ccn[nH]3)n[nH]c2=S)c1`, the molecule was classed as inactive.

`CCn1c(CSCc2c(Cl)cccc2Cl)n[nH]c1=S`: the molecule was classed as inactive.

In the case of `O=C(/C=C/c1ccc2c(c1)OCCO2)c1ccc(O)cc1`, the molecule was called inactive.

On to `Cc1ccc(F)c(NC(=O)CCc2ccccc2)c1`, for which the call was inactive.

As to `COc1ccc(C(=O)/C=C/Nc2ccccn2)cc1`, the molecule was classed as inactive.

For the molecule `Cn1cc([N+](=O)[O-])c(C(=O)Nc2ccc3c(c2)OCCO3)n1`, the result was inactive.

In the case of `c1ccc2[nH]c(-c3nc4ccccc4[nH]3)nc2c1`, the call was inactive.

For `CC(=O)Oc1ccccc1C(=O)Nc1ncc([N+](=O)[O-])s1`, the result was inactive.

Turning to `O=C(c1ccc(F)cc1)n1c(=S)nc2ccccn21`, the result was inactive.

In the case of `C/C(=N\NC(=O)CC(C)C)c1c(C(F)(F)F)[nH]n(-c2nc3ccccc3s2)c1=O`, the molecule was classed as inactive.

Regarding `c1ccc(-c2noc(-c3cccs3)n2)nc1`, the call was inactive.

Turning to `Cc1ccc(-c2nc3ccccc3[nH]2)cc1N`, the molecule was classed as inactive.

Consider `CCCCC(CC(C)O)c1n[nH]c(=S)n1-c1ccccc1` (stereo not given), for which the outcome was inactive.

As for `COc1ccc(C(=O)Nc2ccc(F)cc2F)cc1`, the call was inactive.

For the molecule `Nc1ncc(-c2cc3ccccc3oc2=O)s1`, the molecule was classed as inactive.

For the molecule `CN(C)CCCSc1ccccc1NC(=O)/C=C/c1ccccc1`, the molecule was called inactive.

Take `COc1ccccc1-n1c(-c2cc(-c3ccco3)[nH]n2)n[nH]c1=S`: the call was inactive.

Turning to `COCn1c(COc2ccccc2)nc2ccccc21`, the result was inactive.

As for `N/C(=N\OC(=O)CCC1CCCCC1)c1ccccn1`, the molecule was called inactive.

As for `CCCc1cc(-c2n[nH]c(=S)n2Cc2ccccc2)cs1`, the outcome was inactive.

Regarding `O=C(OC1CCOC1=O)c1ccc(-c2nc3ccccc3s2)s1` (stereo not given), the outcome was inactive.

Regarding `COc1cccc(C(=O)c2cc3ccc(O)cc3oc2=O)c1`, the call was inactive.

In the case of `COc1cccc(-c2nc3cc(C)ccc3o2)c1`, the molecule was classed as inactive.

For `C=CCn1c(-c2ccc3[nH]c(C)c(C)c3c2)n[nH]c1=S`, the outcome was inactive.
